VDR inhibitor: vitamin D3 receptor (human) inhibition | P11473 | VDR-SRC2-3 peptide fluorescence polarization, 2 h | Potency, µM, usual class: inhibitors | 400,000 tested, 0.93% active | AID 504847
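Signal is fluorescence polarization, reporting how far test compounds block the interaction of VDR with the SRC2-3 coregulator peptide after a 2 h room-temperature incubation.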
Mito fusion act: blocks mitochondrial division or promotes mitochondrial fusion; S. cerevisiae fusion-defective mutant growth rescue, CellTiterGlo 48 h; Potency, µM (titrated, usually from 46.1 µM), usual class: activators; AID 485298; 320,000 tested, 0.23% active; note: nearly all actives have a fitted effect of over 45% in size
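Temperature-sensitive fusion-defective S. cerevisiae (e.g. fzo1-1, mgm1-5) were grown with compound in YPEG medium (3% ethanol, 3% glycerol) for 48 hours at 37C. Growth rescue was measured as viability by CellTiterGlo luminescence after 10 minutes at ambient.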
PLK1 PBD inh: blocks phosphopeptide binding to human PLK1 polo-box domain; AID 720504; Potency, µM, usual class: inhibitors; 360,000 tested, 2.8% active; P53350; Plk1 PBD binding of FITC phosphopeptide, fluorescence polarization; note: series mostly up to about 57 µM; nearly all actives have a fitted effect of over 65% in size
GLS inhibitor: glutaminase GLS (human) inhibition; GLS enzymatic activity, qHTS titration; AID 624170; 410,000 tested, 0.21% active; Potency, µM (series often up to 45.5 µM), hits mostly inhibitors
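Enzyme dispensed in phosphate buffer (45 mM, pH 8.2, 0.02% Tween-20), compounds pinned in, then 1 mM L-glutamine solution and the glutamate oxidase–HRP–Amplex Red mix added; fluorescence read immediately and again after 30 min at room temperature.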
PKM2 act: increases activity of human pyruvate kinase M2. P14618. purified PKM2, Kinase-Glo ATP luminescence, activation; response scale: 0% is enzyme alone, no compound. Potency, µM (top dose mostly 57.5 µM), usual class: activators. 260,000 tested, 0.34% active. AID 1631; note: nearly all actives have a fitted effect of over 55% in size
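ATP formation by purified human PK-M2, quantified via coupled luciferase luminescence after 1 h at room temperature with 0.1 mM ADP and 0.5 mM PEP final.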
GCN5L2 inh: blocks human GCN5L2 histone acetyltransferase. Q92830. GCN5L2 HAT assay, ThioGlo1 CoA-SH fluorescence. Potency, µM (top dose mostly 58.9 µM), usual class: inhibitors. 390,000 tested, 0.21% active. AID 504327
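Preincubate 20nM GCN5L2 with compound 15 min, RT → add 50uM ThioGlo1 + 75uM H3(1-25) + 70uM acetyl-CoA → read fluorescence 0 and 20 min. Primary qHTS; fluorescent artifacts likely.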
Large screens that a line does not name were inactive; ! = not active in a repeat. This is a sample that favours compounds with a hit; in the whole collection about 3.4% have one here. Calls come from the whole dose curve; as a rule, active = well fitted curve in the direction sought with a large enough effect; inconclusive = small, poorly fitted or top-dose-only effect, or another doubt; inactive = no such curve, though single readings can be large; an effect the other way counts as inactive or inconclusive.

Cc1cc(C(=O)CSc2nnnn2-c2ccc(O)cc2)c(C)n1C	PLK1 PBD inh 23.8µM
Clc1cccc(-c2nn3c(Cn4cnc5ccccc54)nnc3s2)c1	VDR inhibitor inconclusive, PLK1 PBD inh 10.6µM, PKM2 act inconclusive
CC1=NN(C(N)=S)C(=O)C1N=Nc1ccc(Cl)cc1 (stereo not given)	VDR inhibitor inconclusive, PLK1 PBD inh 13µM
COc1cccc2c1C(=O)c1ccc3ccccc3c1C2=O	none
COc1ccc(CC(=O)NNC(=O)CCC(=O)Nc2cc(C)ccc2C)cc1	VDR inhibitor 89µM, PLK1 PBD inh inconclusive
COc1cccc(C(=O)Nc2ccc3c(c2)C(=O)c2ccccc2C3=O)c1	PLK1 PBD inh 26.7µM
Cc1ccccc1C(=O)Nc1nnc(SCc2cc(=O)n3ccccc3n2)s1	none (no result: Mito fusion act, PLK1 PBD inh, PKM2 act)
COc1ccc2oc3cc(C)[n+]([O-])c(-c4ccc(Cl)cc4)c3c2c1	Mito fusion act 22µM
CC[C@H](C)C(=O)O[C@H]1C[C@@H](C)C=C2C=C[C@H](C)[C@H](CC[C@@H]3C[C@@H](O)CC(=O)O3)[C@H]21	VDR inhibitor 50µM!
COc1cc(C2/C(=C(/O)c3ccccc3)C(=O)C(=O)N2c2ccccn2)ccc1O (stereo not given)	GLS inhibitor 8.9µM
COc1ccc(CNC(=O)[C@H](C)NC(=O)C2CC(=O)N(c3ccc(OC)cc3)C2)cc1 (stereo not given in full)	VDR inhibitor inconclusive, PLK1 PBD inh 27µM (no result: PKM2 act)
CC1(C)CC(=O)C2=C(C1)OC(N)=C(C#N)C2C#Cc1ccccc1 (stereo not given)	VDR inhibitor 45µM, PLK1 PBD inh 11µM, PKM2 act inconclusive
COC(=O)CCCC1=CC2=CC(=O)C(C)(OC(=O)c3cccs3)C(=O)C2=CN1C(CO)CO (stereo not given)	none (no result: VDR inhibitor, Mito fusion act, PLK1 PBD inh, GLS inhibitor, GCN5L2 inh)
N#Cc1c(-c2ccccc2)nc(SCC(=O)N2c3ccccc3Sc3ccccc32)[nH]c1=O	PLK1 PBD inh 18.9µM, GCN5L2 inh inconclusive
COc1cccc(C2C=C(Nc3ccccc3)C(=O)N2c2ccccc2)c1 (stereo not given)	none
O=C(CN1C(=O)CC(c2ccc(F)cc2)=Nc2ccccc21)NCc1ccccc1Cl	none (no result: Mito fusion act, PLK1 PBD inh, PKM2 act)
CC12CC(O)C3C(CCC4=CC(=O)CCC43C)C1CCC2=CCO (stereo not given)	none (no result: Mito fusion act, PKM2 act, GCN5L2 inh)
CCc1nnc(NC(=O)CSc2nccn2-c2cccc(C)c2C)s1	none
Cc1ccccc1NC(=S)C1=C(O)c2sccc2N(C)S1(=O)=O	VDR inhibitor inconclusive, PLK1 PBD inh inconclusive
Cc1nn(Cc2cccc(C(=O)O)c2)c(C)c1[N+](=O)[O-]	none
Cc1cc(Cl)ccc1NC(=S)N(CCCN1CCOCC1)Cc1cccs1	VDR inhibitor inconclusive, PLK1 PBD inh 11µM
COc1ccc(OCC2c3cc(OC)c(OC)cc3CCN2C(=O)C(C)C)cc1 (stereo not given)	PLK1 PBD inh 26.7µM
c1ccc2oc(-c3nn4c(Cn5cnc6ccccc65)nnc4s3)cc2c1	PLK1 PBD inh inconclusive (no result: Mito fusion act, PKM2 act, GCN5L2 inh)
CCCN1CCN(CCCNC(=O)Cn2nc(C)n3c(cc4cc(F)ccc43)c2=O)CC1	PLK1 PBD inh 30µM (no result: PKM2 act)
CCC1=Nc2cc(C(=O)N3CCCCC3)ccc2Sc2ccc(C)cc21	none (no result: PKM2 act)
CCCC(=O)N1CCN(C2=NS(=O)(=O)c3ccccc32)CC1	none
COc1ccc(CCNC(=S)Nc2ccccc2)cc1	none
COc1cc2c(=O)n(Cc3ccccc3Cl)c(=O)n(CC(=O)Nc3ccccc3)c2cc1OC	none (no result: Mito fusion act, PLK1 PBD inh, PKM2 act)
CNC(=O)c1nnsc1S(=O)(=O)c1ccc(Cl)cc1	VDR inhibitor 10µM, PLK1 PBD inh 12µM, GCN5L2 inh inconclusive (no result: PKM2 act)
CC(C1CC1)N(Cc1ccccc1)C(=S)Nc1cccc(C(F)(F)F)c1 (stereo not given)	PLK1 PBD inh 29.9µM
CCC(C)(CC(=O)Nc1nccs1)c1ccccc1 (stereo not given)	none (no result: PKM2 act)
CC(Oc1ccccc1)C(=O)N1CCC2(CC1)Oc1ccc(F)cc1C(=O)C21CC(c2ccc(Cl)cc2)=NO1 (stereo not given)	none (no result: Mito fusion act, PKM2 act, GCN5L2 inh)
COc1cccc(CC(=O)N2CCc3nc(-c4ccccc4)c4c(c3C2)CO[C@@H](C)C4)c1	none (no result: VDR inhibitor, Mito fusion act, PLK1 PBD inh, GLS inhibitor, GCN5L2 inh)
CCOc1ccccc1NC(=S)/C(=C(\[O-])c1ccc2c(c1)OCCO2)[n+]1ccc(CC)cc1	PLK1 PBD inh 21µM

Compound activity from PubChem.
